Shown are actives, neighbours in structure and some others; about 2.2% of the full set was active somewhere.
FAS-TE inh: blocks the thioesterase domain of human fatty acid synthase; recombinant FAS-TE, OMFH fluorogenic substrate, fluorescence endpoint; hit rate 0.67% among 360,000; inhibition, % at 15 µM;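 active = compounds whose normalised, plate-corrected inhibition of enzyme fluorescence in the single-dose primary screen is 50% or more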
PLC-beta3 inh: PLC-beta3 (human) inhibition, primary screen | hit rate 0.18% among 370,000 | Q01970 | inhibition, % at 12.2 µM | Purified PLC-beta3, fluorogenic substrate, fluorescence; in the data active = inhibition above about 11%
Cardio protect: modulators protecting cardiomyocytes from myocardial damage; H9c2 cardiomyocytes, H2O2 injury protection, ATPLite, 2 h; protection from H2O2 cell death, % at 20 µM; hit rate 0.63% among 360,000;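 active = compounds giving at least 50% protection of heart cells from peroxide-induced death in the single-dose screen, raw or plate-pattern-corrected value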
PLCg1 inh: blocks human PLC-gamma1 enzyme activity; P19174; purified PLC-gamma1, fluorogenic substrate, fluorescence; inhibition, % at 12.2 µM; hit rate 0.84% among 370,000
PLCgamma1 ctr: inhibits human PLC-gamma1 in PLC-beta3 counter-screen; shares compounds with PLCg1 inh; purified PLC-gamma1, fluorogenic substrate, fluorescence; inhibition, % at 12.3 µM; hit rate 3.1% among 3,300; AID 743258
PLCb3 confirm: confirmation of human PLC-beta3 inhibitors | shares compounds with PLCg1 inh | purified PLC-beta3, fluorogenic substrate fluorescence | inhibition, % at 12.3 µM | hit rate 1% among 3,300 | AID 743261; in the data active = inhibition above about 11%
Large screens that a line does not name were inactive (follow-up assays come after a bar, where shown). Rule as the data show it, unless noted: active = inhibition above about 9.5%; inactive = the rest.

CCOC(=O)N1CCC(NC(=O)CCN2C(=O)C3C4C=CC(C4)C3C2=O)CC1 (stereo unspecified)	PLCg1 inh 10 | PLCgamma1 ctr inactive | PLCb3 confirm inactive
C=CC[C@@H](CC(=O)N(CCO)Cc1ccccc1)C(=O)N[C@H](COC(=O)[C@@H](CC=C)CC(=O)OC(C)(C)C)Cc1c[nH]c2ccccc12	PLCg1 inh 9.6 | PLCgamma1 ctr inactive | PLCb3 confirm inactive
CC1CCCCC1N=CC1=C(O)CC(C)(C)CC1=O (stereo unspecified)	PLCg1 inh 11 | PLCgamma1 ctr inactive | PLCb3 confirm inactive
CN(Cc1ccccc1)C(=O)c1cccc(NC(=O)Cc2ccc(NC(=O)C3CCCN(C(=O)c4ccccc4)C3)cc2)c1 (stereo unspecified)	PLCg1 inh 12.5 | PLCgamma1 ctr inactive | PLCb3 confirm inactive
CC(=O)Nc1nnc(CCS(=O)(=O)c2ccc(C)c(C)c2)s1	PLCg1 inh 13.6 | PLCgamma1 ctr inactive | PLCb3 confirm inactive
O=C(Nc1cccc(O)c1)c1ccc(S(=O)(=O)N2CCCCCC2)cc1	PLCg1 inh 10.7 | PLCgamma1 ctr inactive | PLCb3 confirm inactive
Cc1ccc(S(=O)(=O)N2CCCCC2)cc1C(=O)Nc1ccc(N2CCOCC2)cc1	PLCg1 inh 12.3 | PLCgamma1 ctr inactive | PLCb3 confirm inactive
Cc1nnc(N/N=C/c2ccccc2F)n1N	PLCg1 inh 12.0 | PLCgamma1 ctr inactive | PLCb3 confirm inactive
COc1ccc(C(=O)NCCc2ccccc2)cc1[N+](=O)[O-]	none
Cc1ccc(S(=O)(=O)N2CCN(C(=O)Cn3nc(C)c([N+](=O)[O-])c3C)CC2)c(C)c1	PLCg1 inh 10 | PLCgamma1 ctr inactive | PLCb3 confirm inactive
C=CCN(CC#Cc1ccccc1)CC1CC1	none (no result: FAS-TE inh, Cardio protect)
C/C(=N\Nc1ccc2nncn2n1)c1ccco1	none
COc1ccccc1[C@@H]1C(c2cccc(Cl)c2)=NN(c2ccc(Br)cc2)[C@H]1C(=O)N1CCOC1=O	none
O=C(c1ccc([N+](=O)[O-])cc1[N+](=O)[O-])N1CCc2ccccc21	none
O=C1NC(=S)S/C1=C\c1ccc(SCc2ccccc2)o1	PLCg1 inh 57 | PLCgamma1 ctr 29 | PLCb3 confirm inactive
CC(CCN1CCC(C(O)(c2ccccc2)c2ccccc2)CC1)Oc1cc(F)cc(C#N)c1 (stereo unspecified)	PLCg1 inh 11.5 (no result: FAS-TE inh, Cardio protect) | PLCgamma1 ctr inactive | PLCb3 confirm inactive
O=C(NN1C(=O)CSC1=S)C(=O)NN1C(=O)CSC1=S	PLCg1 inh 44 | PLCgamma1 ctr 71 | PLCb3 confirm inactive
C[C@H](CO)N1C[C@H](C)[C@@H](CN(C)C(=O)Cc2ccccc2)OCc2cn(nn2)CCCC1=O	none (no result: FAS-TE inh, Cardio protect)
Fc1ccc(CN2CCN(C(c3ccccc3)c3ccccc3)CC2)cc1	none
CCCCN1C(=O)C(CC(=O)NCCCN(C)C)CC(C(=O)N(C)C)=C1C (stereo unspecified)	none
Cc1cc(S(=O)(=O)Nc2ccc(C(=O)N3CCN(C(=O)c4ccco4)CC3)cc2)ccc1F	PLCg1 inh 11.5 | PLCgamma1 ctr inactive | PLCb3 confirm inactive
CC(C)C[C@H](NC(=O)c1nc[nH]c1C(=O)N1CCN(C(=O)OC(C)(C)C)CC1)C(=O)OCc1ccccc1	PLCg1 inh 10 | PLCgamma1 ctr inactive | PLCb3 confirm inactive
CN(CCOC(=O)CC1C=CCC1)C1CN(Cc2cn(Cc3ccccc3Cl)nn2)S(=O)(=O)C1 (stereo unspecified)	none (no result: FAS-TE inh, Cardio protect)
COc1cccc(C(c2nnnn2-c2c(C)cccc2C)N2CCN(C/C=C/c3ccccc3)CC2)c1OC (stereo unspecified)	none
CCn1c(SCc2ccc(F)cc2)nc2ccccc2c1=O	PLCg1 inh 11 | PLCgamma1 ctr inactive | PLCb3 confirm inactive
CCOc1ccc(NC(=O)NCc2ccc3c(c2)OCO3)cc1	PLCg1 inh 9.5 | PLCgamma1 ctr inactive | PLCb3 confirm inactive
O=C(CSCc1ccccc1Cl)N1CCN(c2ccccn2)CC1	none
CC(Sc1nnc(C2CC2)n1N)C(=O)NC1CCCCC1C (stereo unspecified)	PLCg1 inh 9.9 | PLCgamma1 ctr inactive | PLCb3 confirm inactive
N=c1sccn1CC(=O)NC(=O)NC1CCCC1	PLCg1 inh 17 | PLCgamma1 ctr inactive | PLCb3 confirm inactive
C=CCN1C(=O)[C@@H](CC(=O)N2CCCC2)[C@]2(C(=O)OC)CCCCC=C12	none (no result: FAS-TE inh, Cardio protect)
COc1ccc(NCC(=O)N/N=C/c2c(C)nn(Cc3ccccc3)c2Cl)cc1	none
CCOC(=O)N1CCN(Cc2cc(=O)oc3ccc4ccccc4c23)CC1	none
CN1CCN(c2ccc(NC(=O)c3cc([N+](=O)[O-])ccc3N3CCOCC3)cc2)CC1	none
COCCN1C(=O)[C@H]2C[C@@]13O[C@H](C1CCCCC1)N=C3CC1c3ccccc3C[C@@]12C (stereo partly specified)	none (no result: FAS-TE inh, Cardio protect)
O=c1c(Cl)c(NCC2CCCO2)cnn1C12CC3CC(CC(C3)C1)C2 (stereo unspecified)	PLCg1 inh 12 | PLCgamma1 ctr inactive | PLCb3 confirm inactive
COc1ccc(CC(N)c2csc(Nc3cccc(OC)n3)n2)cc1 (stereo unspecified)	none
O=S(=O)(NC1CCCC1)c1ccccc1Br	PLC-beta3 inh 16 | PLCgamma1 ctr inactive | PLCb3 confirm inactive
O=C(NC1CCCCN(Cc2cccc(Cl)c2)C1=O)C1CCCCC1 (stereo unspecified)	none (no result: FAS-TE inh, Cardio protect)
Cc1cnc(C(=O)OCC(=O)NCc2ccc3c(c2)OCO3)cn1	PLC-beta3 inh 11.5 | PLCgamma1 ctr inactive | PLCb3 confirm inactive
CCOC(=O)C1CCN(C(=O)c2ccc(Br)o2)CC1	PLCg1 inh 10 | PLCgamma1 ctr inactive | PLCb3 confirm inactive
CC(=O)Nc1cccc(-c2ccnc3c2CC(C(=O)NCCC(F)(F)F)O3)c1 (stereo unspecified)	none
COCCNC(=O)Cn1nc(-c2ccc(Cl)cc2)c2ccccc2c1=O	PLCg1 inh 12 | PLCgamma1 ctr inactive | PLCb3 confirm inactive
CC(C)C[C@@H]1COc2cc(NCCCN3CCOCC3)ccc2S(=O)(=O)N1	none (no result: FAS-TE inh, Cardio protect)
COc1ccccc1NC(=O)/C=C/c1cc([N+](=O)[O-])ccc1OC(F)F	none
COc1ccc(CCN(C(=O)C(F)(F)F)C(C(=O)NC2CCCCC2)c2cccs2)cc1 (stereo unspecified)	none
Nc1[nH][nH]c(=O)c1N=Nc1cccc(Cl)c1	PLC-beta3 inh 11, PLCg1 inh 11 | PLCgamma1 ctr inactive | PLCb3 confirm inactive
COc1ccc(C(=O)N2CCC(C(=O)Nc3ccc4c(c3)OCCO4)CC2)cc1	PLC-beta3 inh 12.0 | PLCgamma1 ctr inactive | PLCb3 confirm inactive
Cc1cccc(CCNC(=O)C2CCCN(S(=O)(=O)c3cccc4nsnc34)C2)c1 (stereo unspecified)	PLCg1 inh 17 | PLCgamma1 ctr inactive | PLCb3 confirm inactive

Assay outcomes: PubChem BioAssay, several laboratories
